# From the supplement of paper PMC12582362
# Counter-ions that a name gives are not always drawn. Out of some 1,500 compounds screened, about 30 (2%) showed activity.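 How the source made its calls: active = robust z-score below -2; a few such results were not called.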 The full list was thinned out, with actives kept by preference.
# System: optoTopBP1 Flp-In 293 T-REx (HEK293) cells
# Assay: light-induced TopBP1 condensate (nuclear foci) count, plate-normalised robust z-score vs non-control wells; higher = more TopBP1 condensates (negative = condensation inhibitor), active = hit call of the paper
# Conditions: 10 µM; incubation time 2 h
row,SMILES,light-induced TopBP1 condensate (z-score)
1,CN1CCC(=C2c3ccccc3Sc3ccccc32)CC1 [Pimethixene maleate],-1.21 (inactive)
2,CCOc1ccc2c(c1)C(C)=CC(C)(C)N2 [Ethoxyquin],0.549 (inactive)
3,O=C(Cn1c(=O)sc2ccc(Cl)cc21)N1CCN(CCO)CC1 [Tiaramide Hydrochloride],0.609 (inactive)
4,C[C@@H](O)[C@H]1C(=O)N2C(C(=O)O)=C(S[C@@H]3CN[C@H](CNS(N)(=O)=O)C3)[C@H](C)[C@H]12 [Doripenem monohydrate],1.08 (inactive)
5,CCCCC1=NC2(CCCC2)C(=O)N1Cc1ccc(-c2ccccc2-c2nnn[nH]2)cc1 [Irbesartan],-0.971 (inactive)
6,O=C(O)c1cc(/N=N/c2ccc(S(=O)(=O)Nc3ccccn3)cc2)ccc1O [Sulfasalazine],-0.0783 (inactive)
7,CCN(CCO)CCCC(C)Nc1ccnc2cc(Cl)ccc12 (stereo unspecified) [Hydroxychloroquine sulfate],-1.68 (inactive)
8,CN[C@@H]1[C@H](O[C@H]2[C@H](O[C@H]3[C@H](O)[C@@H](O)[C@H](N=C(N)N)[C@@H](O)[C@@H]3N=C(N)N)O[C@@H](C)[C@]2(O)C=O)O[C@@H](CO)[C@H](O)[C@H]1O [Streptomycin sulfate],-0.213 (inactive)
9,CCN(CC)C(=S)SSC(=S)N(CC)CC [Disulfiram],-4.41 (active)
10,Cn1cc([S+](C)[O-])c(=O)c2ccc(F)cc21 (stereo not drawn) [Flosequinan],0.501 (inactive)
11,CN[C@@H]1[C@@H](O)[C@@H](O[C@@H]2[C@@H](O)[C@H](O[C@H]3OC(CN)=CC[C@H]3N)[C@@H](N)C[C@H]2N)OC[C@]1(C)O [Sisomicin sulfate],0.652 (inactive)
12,CC(COc1ccccc1)NN (stereo unspecified) [Phenoxypropazine dihydrochloride],0.724 (inactive)
13,COC(=O)Nc1nc2cc([S+]([O-])c3ccccc3)ccc2[nH]1 (stereo not drawn) [Oxfendazol],0.733 (inactive)
14,CC(C)(C)NC[C@H](O)COc1ccccc1C1CCCC1 [Penbutolol sulfate],-0.793 (inactive)
15,CC=CC(=O)N(CC)c1ccccc1C [Crotamiton],-1.09 (inactive)
16,Nc1ccn([C@@H]2O[C@H](CO)[C@@H](O)[C@@H]2O)c(=O)n1 [Cytarabine],-1.9 (inactive)
17,CC[C@@]1(O)C(=O)OCc2c1cc1n(c2=O)Cc2cc3c(CN(C)C)c(O)ccc3nc2-1 [Topotecan],-2.31 (active)
18,CNCCCC1c2ccccc2C=Cc2ccccc21 [Protriptyline hydrochloride],-2.86 (active)

row,SMILES,light-induced TopBP1 condensate (z-score)
1,COc1cc(NS(=O)(=O)c2ccc(N)cc2)nc(OC)n1 [Sulfadimethoxine],0.224 (inactive)
2,CN(C)CC/C=C1/c2ccccc2COc2ccc(CC(=O)O)cc21 [Olopatadine hydrochloride],0.52 (inactive)
3,CC(=O)O[C@H]1C[C@@H]2CC[C@@H]3[C@H](CC[C@@]4(C)[C@H]3C[C@H]([N+]3(C)CCCCC3)[C@@H]4OC(C)=O)[C@@]2(C)C[C@@H]1N1CCCCC1 [Vecuronium bromide],0.392 (inactive)
4,Oc1ccc(OCc2ccccc2)cc1 [Monobenzone],-2.29 (active)
5,N[C@@H]1CCCCN(c2c(F)cc3c(=O)c(C(=O)O)cn(C4CC4)c3c2Cl)C1 [Besifloxacin hydrochloride],-0.0694 (inactive)
6,CC(C(=O)O)c1cccc(Oc2ccccc2)c1 (stereo not drawn) [Fenoprofen calcium salt dihydrate],0.527 (inactive)
7,O=C1c2c(O)cccc2Cc2cccc(O)c21 [Anthralin],-0.589 (inactive)
8,CC[N+](C)(CC)CCC[n+]1c(-c2ccccc2)c2cc(N)ccc2c2ccc(N)cc21 [Propidium iodide],-3.58 (active)
9,CC(=O)OCC(=O)[C@@]12OC3(CCCC3)O[C@@H]1C[C@H]1[C@@H]3CCC4=CC(=O)C=C[C@]4(C)[C@@]3(F)[C@@H](O)C[C@@]12C [Amcinonide],0.776 (inactive)
10,C[C@]12CCC(=O)C=C1C=C[C@@H]1[C@@H]2CC[C@@]2(C)[C@H]1CC[C@@]21CCC(=O)O1 [Canrenone],0.252 (inactive)
11,Cn1nnc2c(C(N)=O)ncn2c1=O [Temozolomide],-0.835 (inactive)
12,COc1cc(NC(C)CCCN)c2ncccc2c1 (stereo not drawn) [Primaquine diphosphate],-1.07 (inactive)
13,C#C[C@]1(O)CC[C@H]2[C@@H]3CCC4=CCCC[C@@H]4[C@H]3CC[C@@]21C [Lynestrenol],1.39 (inactive)
14,C=C(NC(=O)C(=C)NC(=O)c1csc(C2=N[C@@H]3c4csc(n4)[C@H]4NC(=O)c5csc(n5)[C@H]([C@](C)(O)[C@@H](C)O)NC(=O)[C@H]5CSC(=N5)/C(=C/C)NC(=O)[C@H]([C@@H](C)O)NC(=O)c5csc(n5)[C@]3(CC2)NC(=O)[C@H](C)NC(=O)C(=C)NC(=O)[C@H](C)NC(=O)[C@H]([C@@H](C)CC)N[C@@H]2C=Cc3c([C@H](C)O)cc(nc3[C@H]2O)C(=O)O[C@@H]4C)n1)C(N)=O [Thiostrepton],-3.34 (active)
15,CC(=O)[C@@]12O[C@](C)(c3ccccc3)O[C@@H]1C[C@H]1[C@@H]3CCC4=CC(=O)CC[C@]4(C)[C@H]3CC[C@@]12C [Algestone acetophenide],-1.65 (inactive)
16,CC(C)Nc1cccnc1N1CCN(C(=O)c2cc3cc(NS(C)(=O)=O)ccc3[nH]2)CC1 [Delavirdine],0.915 (inactive)
17,CC[C@H]1OC(=O)[C@H](C)[C@@H](O[C@H]2C[C@@](C)(OC)[C@@H](O)[C@H](C)O2)[C@H](C)[C@@H](O[C@@H]2O[C@H](C)C[C@H](N(C)C)[C@H]2O)[C@](C)(O)C[C@@H](C)C(=O)[C@H](C)[C@@H](O)[C@]1(C)O [Erythromycin],-0.359 (inactive)
18,CC(=O)OCC(=O)[C@@]12N=C(C)O[C@@H]1C[C@H]1[C@@H]3CCC4=CC(=O)C=C[C@]4(C)[C@H]3[C@@H](O)C[C@@]12C [Deflazacort],-0.182 (inactive)
